Sampled rows, rich in hits. Any-hit rate of the full collection: about 3.5%.
Autofluor counter: flagged as autofluorescent in microsphere protease counterscreen; compound autofluorescence counterscreen, microsphere flow cytometry; stronger effect = higher value; fluorescence intensity (concentration not given with the values); 360,000 tested, 3.1% active; in the data active = fluorescence intensity above about 16000; inconclusive = no clear call, values can overlap the other calls
BoNT A protease: BoNT/A light chain protease inhibitors, primary screen, biochemical, flow cytometry, MLPCN library. Botulinum neurotoxin type A light chain protease (Clostridium botulinum A str. ATCC 3502). multiplex microsphere protease substrate cleavage. inhibition, % at 10 µM. 360,000 tested, 0.17% active
BoNT-F LC inh: BoNT/F light chain protease inhibitors, primary screen, biochemical, flow cytometry, MLPCN library | inhibition, % at 10 µM | 360,000 tested, 0.22% active | Multiplex microsphere protease cleavage assay | Botulinum neurotoxin type F light chain protease (Clostridium botulinum); in the data active = inhibition above about 35%, passing the limit was not always enough; inconclusive = no clear call, values can overlap the other calls
Anthrax LF prot: Bacillus anthracis LF protease inhibitors, primary screen, biochemical, multiplex microsphere, MLPCN library; Lethal factor (Bacillus anthracis), P15917; multiplex microsphere protease cleavage assay; inhibition, % at 10 µM; 360,000 tested, 0.12% active; AID 588501, 2011
Hits are given with their value; – = inactive; ? = inconclusive. Rule as the data show it, unless noted: active = inhibition above about 30%; inconclusive = no clear call, values can overlap the other calls; inactive = below that.

SMILES	Autofluor counter	BoNT A protease	BoNT-F LC inh	Anthrax LF prot
Nc1ccc(-c2c3ccc(=O)cc-3oc3cc(O)ccc23)cc1C(=O)O	–	–	?	128.2
O=C(NC1CC1)C1CCN(C(=O)c2ccc(Cl)cc2Cl)CC1	–	–	–	–
COC(=O)c1cc2sccc2n1Cc1ccc(C)cc1	24673	–	–	–
CC(=C1C(=O)c2ccccc2C1=O)N1CCC(C(N)=O)(N2CCCCC2)CC1	23736	–	–	–
Cc1cnc(C(=O)OCC(=O)c2ccc(C)s2)cn1	–	–	–	–
COCc1nnc(NC(=O)c2cc(Cl)ccc2OC)s1	23665	–	–	–
Cc1cccc(C(=O)N/N=C/c2ccncc2)c1	16845	–	–	–
Cc1ccc(S(=O)(=O)Nc2ccc(Nc3ccccc3)cc2)cc1	–	–	–	–
O=C(NCC1CCCO1)c1ccc(CS(=O)(=O)c2ccc(Cl)cc2)o1 (stereo not drawn)	22230	–	–	–
O=C(NC1CC1)C1CCN(Cc2cnn(-c3ccccc3)c2-n2cccc2)CC1	23345	–	–	–
Cc1cc(C(=O)CSc2nnc(-c3ccc(Cl)cc3)n2C)c(C)n1CC1CCCO1 (stereo not drawn)	22941	–	–	–
COc1cccc(OC)c1C(=O)N1CCOCC1	22982	?	–	–
O=C(CN(C(=O)c1csnn1)c1cccc2ccccc12)NCc1ccc(F)cc1	–	–	–	–
O=C(Cn1c(C(=O)OCCO)cc2ccccc21)c1ccccc1	–	–	?	–
COc1ccc(-n2c3c(c(=O)[nH]c2=O)C(C(F)(F)F)(C(F)(F)F)N=C(CC(C)C)N3)cc1	19298	–	–	–
Cc1cc(NC(=O)CCC(=O)N2CCC3(CC2)OCCO3)no1	23557	–	–	–
N#Cc1c(-c2ccc(F)cc2)nc2n(c1=O)CCS2	22077	–	–	–
CNc1ccc(/C=C(\C#N)C(=O)Nc2ccccn2)cc1[N+](=O)[O-]	–	–	37.5	32.6
CC(C)c1c(O)nc(SCCC(=O)O)[nH]c1=O	–	–	–	–
O=CN1CCC(=O)N(Cc2ccccc2)c2ccccc21	24835	?	–	–
CCC(=O)N(c1nnc(SCC(=O)Nc2ccccc2Cl)s1)C1CC1	–	–	–	–
CN(CC(=O)O/N=C(\N)c1cccc([N+](=O)[O-])c1)S(=O)(=O)c1ccccc1	17118	–	–	–
FC(F)(F)c1ccc(/C=N/N2CCN(Cc3cccc4ccccc34)CC2)cc1	17471	–	–	–
Cc1cc(C)nc(NC(=O)c2cccc(Cl)c2)n1	22692	–	–	–
O=C(CN1CCN(S(=O)(=O)c2ccccc2)CC1)NCCc1ccccc1	–	–	–	–
SMILES	Autofluor counter	BoNT A protease	BoNT-F LC inh	Anthrax LF prot
CN1CC(c2ccc(C#N)cc2)C2(COc3ccccc3C2=O)C12C(=O)Nc1ccccc12 (stereo not drawn)	19424	–	–	–
COCc1c(C(=O)N(C)Cc2ccccc2N2CCCC2)oc2ccccc12	?	–	–	?
CC1=CCC(C(=O)O)(C(=O)N/N=C/c2cccs2)C(c2ccc([N+](=O)[O-])cc2)C1 (stereo not drawn)	21132	–	–	–
COc1ccccc1OCC(=O)Nc1cc(Cl)ccc1N1CCCCC1	–	–	–	–
CC1CN(C(=O)c2ccc(NS(=O)(=O)c3ccc(C(C)(C)C)cc3)cc2)CC(C)O1 (stereo not drawn)	–	–	–	–
O=C(Nc1ccc(Cl)cc1C(=O)Nc1ccc(Br)cn1)c1ccco1	20162	–	–	–
O=C(CCC1CCCC1)Nc1cc(C(F)(F)F)ccc1N1CCOCC1	–	–	?	–
COc1ccc(C(=O)Nc2nc(N)n(-c3ccccc3)n2)cc1OC	–	–	?	–
COc1ccccc1-c1noc(-c2ccccc2C(=O)Nc2cccnc2)n1	22521	–	–	–
Cc1cccc(C(C)C)c1NC(=O)c1c(-c2ccccc2)noc1C	–	–	–	–
COCc1cccc(C2=CC(=O)C[C@H](c3ccc(F)cc3)C2)c1	–	–	–	–
O=C(c1ccc(N2CCCCC2)c([N+](=O)[O-])c1)N1CCOCC1	16276	–	–	–
CCC(=O)Oc1ccc2c(=O)c(-c3ccc4ccccc4n3)c(CC)oc2c1C	–	–	–	–
O=C(CCS(=O)(=O)c1ccc(Cl)cc1)Nc1nc(-c2ccncc2)cs1	–	–	–	–
COc1ccccc1N1CCN(/N=C/c2cc(OC)c(O)c(OC)c2)CC1	–	–	–	–
COCCN(C(=O)c1csnn1)C(C(=O)NC1CCCCC1)c1cccs1 (stereo not drawn)	–	–	–	–
Cc1ccc(-c2noc(CN(C(=O)Cc3ccccc3)C(C)C)n2)cc1	19931	?	–	–
CC1(C)C2CCC1(CS(=O)(=O)NC(CC(=O)O)c1cccc(Br)c1)C(=O)C2 (stereo not drawn)	–	–	–	–
CCOc1ccc2nc(SCC(=O)NCc3ccco3)sc2c1	21294	–	–	–
CCc1sc(NC(C)=O)nc1-c1ccccc1	–	–	–	–
CN1CCN(Cc2ccc(OCc3ccccc3)cc2)CC1	–	–	–	–
CCCCC[C@@H](/C=C/C1C(=O)C=C[C@H]1C/C=C\CCCC(=O)OC)OC(C)=O (stereo partly drawn)	–	–	–	–
COc1ccccc1NC(=O)CNC(=O)c1ccccc1C	24190	–	–	–
O=C(NCCc1ccccc1)c1ccc(Cl)c(S(=O)(=O)N2CCOCC2)c1	–	–	–	–
COc1ccc(C(=O)C2CCCN(Cc3cc(Cl)ccc3O)C2)c(OC)c1 (stereo not drawn)	–	–	–	–
SMILES	Autofluor counter	BoNT A protease	BoNT-F LC inh	Anthrax LF prot
O=C(NCc1ccc2c(c1)OCO2)c1ccc(-n2cnnn2)cc1	16294	?	–	–
Cn1cccc1/C=C1\SC(=Nc2ccccc2)NC1=O	–	–	35.7	–
CCOc1cc([C@@H]2C[C@H]3CN(c4ccccc4)C(=O)[C@]34CCCN24)ccc1OC	22393	–	–	–
Cc1ccc(S(=O)(=O)NNC(=O)c2ccccc2O)cc1	–	–	39.1	–
O=C(c1ccccc1)c1cn(CC(=O)N2CCOCC2)c2ccccc12	–	–	–	–
COc1cccc(OC)c1C(=O)Nc1nc(N)n(-c2ccccc2)n1	17413	–	–	–
CCCCSc1nnc(CCCCCNC(=O)OC(C)(C)C)o1	16992	–	–	–
CC1(C)Oc2ccc(C(=O)NC3CCCC3)cc2N(CC(=O)NC2CCCCC2)C1=O	17996	–	–	–
c1nc2sc3c(c2c2nnnn12)CCC3	23437	–	–	–
CCCc1nc(SCC(N)=O)[nH]c(=O)c1CC	22995	–	–	–
O=C(COC(=O)c1cccs1)Nc1nc(-c2ccccc2)cs1	–	–	–	–
CCc1nc2oc3cc(OC)ccc3c(=O)c2c(=O)n1Cc1ccccc1	24709	?	–	–
CCCCOC(=O)Nc1nnc(COc2ccccc2)s1	16850	–	–	–

High-throughput results (PubChem BioAssay)
